Screening results (PubChem)
Most compounds without a hit are left out; they make up all but 1.5% or so of the library.
S1P3 antag-1 – blocks the human S1P3 receptor. CHO S1P3 NFAT-BLA reporter, FRET fluorescence, antagonist mode. Q99500. inhibition, % at 4.98 µM. actives 0.27% (n = 170,000);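 active = inhibition above the plate cutoff, the mean inhibition of test wells on that plate plus 3 SD, cut at about 28% in these data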;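 note: cells challenged with S1P at its EC80 of 0.8 µM; blue over green emission ratio from cleaved BLA substrate after 4 h stimulation; 0% = S1P-stimulated wells and 100% = unstimulated DMSO-only wells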
Target sequence (Q99500 whole entry, looked up): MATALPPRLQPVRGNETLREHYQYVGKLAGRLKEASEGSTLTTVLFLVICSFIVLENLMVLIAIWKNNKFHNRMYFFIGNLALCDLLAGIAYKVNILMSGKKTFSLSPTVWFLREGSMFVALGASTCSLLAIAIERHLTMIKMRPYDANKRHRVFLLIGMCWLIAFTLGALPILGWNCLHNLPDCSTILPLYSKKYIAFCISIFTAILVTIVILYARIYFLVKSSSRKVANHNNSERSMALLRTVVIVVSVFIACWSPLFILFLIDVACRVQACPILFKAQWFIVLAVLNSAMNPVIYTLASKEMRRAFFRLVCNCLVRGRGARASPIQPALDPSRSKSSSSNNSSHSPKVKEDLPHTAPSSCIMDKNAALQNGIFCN
S1P4 antag – blocks the human S1P4 receptor. inhibition, % at 4.98 µM. S1P4-expressing cells, antagonist mode, reporter read-out. actives 0.26% (n = 220,000); in the data active = inhibition above about 29%;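 note: 0% = wells stimulated with agonist and 100% = vehicle wells without agonist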
S1P4 agonist – agonists of human S1P4 receptor | AID 1509 | actives 0.35% (n = 220,000) | S1P4-expressing cell line, agonist reporter assay | activation, % at 4.98 µM; in the data active = activation above about 11%;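 note: 0% = DMSO vehicle and 100% = reference agonist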
INS promoter inh – TRM-6 insulin promoter activity inhibition; TRM-6 cells (human fetal islet line), insulin promoter-eGFP reporter, imaging; reporter expression induced with tamoxifen; inhibition, % at 2 µM; actives 0.9% (n = 130,000); AID 1273;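 active = inhibition above the mean plus 3 SD, with well images judged a real hit on visual review, cut at about 60% in these data, passing the limit was not always enough; inconclusive = inhibition over the cutoff but images rejected on review; inactive = inhibition not above the cutoff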
Ins promoter up – MIN6 insulin promoter up-regulation. actives 0.3% (n = 190,000). MIN6 insulin promoter-GFP reporter, high-content imaging; stronger effect = higher value. AID 1625. z-score at 5 µM;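 active = z-score above 3 at 5 µM with at least 500 cells counted in the well; inconclusive = wells under 500 cells, flagged as cytotoxic or low count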
Hsp70 activator – transcriptional activators of Hsp70; actives 0.04% (n = 200,000); HeLa Hsp70 promoter luciferase reporter, luminescence; scaled: vehicle 0, proteasome-inhibitor control 100%; AID 1203; activation, % at 10 µM;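 active = activation above the mean across all tested compounds plus 3 SD, cutoff set per campaign, cut at about 5.5% in these data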;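 note: 100% = MG132 at 30 µM as the positive control and 0% = DMSO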
S1P3 antag-2 – confirmation of human S1P3 receptor antagonists; CHO S1P3 NFAT-BLA reporter, FRET, antagonist mode; inhibition, % at 4.98 µM; AID 1429; actives 30% (n = 240); shares compounds with S1P3 antag-1;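 active = inhibition above the hit threshold that was computed for the earlier primary screen, cut at about 30% in these data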;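 note: 0% = S1P-stimulated wells and 100% = unstimulated DMSO-only wells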
S1P4 ag conf – human S1P4 agonism, confirmation. shares compounds with S1P4 agonist. S1P4 agonist cell-based reporter assay. activation, % at 4.98 µM. actives 7% (n = 740). AID 1523; in the data active = activation above about 12%;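 note: 0% = vehicle and 100% = full reference agonist response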
S1P1 ag – counter-screen for S1P4 agonists: agonists of human S1P1 | S1P1 agonist cell-based assay, activation | shares compounds with S1P4 agonist | activation, % at 4.98 µM | AID 1563 | actives 4% (n = 740); in the data active = activation above about 21%;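 note: 0% = vehicle wells and 100% = reference agonist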
S1P4 antag cf – human S1P4 antagonism, confirmation | S1P4-expressing cell line, antagonist mode, reporter read-out | actives 71% (n = 520) | shares compounds with S1P4 antag | inhibition, % at 4.98 µM; in the data active = inhibition above about 30%
S1P1 antagonist – blocks human S1P1, counter-screen for S1P4 antagonists. shares compounds with S1P4 antag. cell-based S1P1 antagonist counterscreen, inhibition. inhibition, % at 4.98 µM. actives 37% (n = 520); in the data active = inhibition above about 40%;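 note: receptor stimulated with S1P near its EC80; 0% = agonist stimulated wells and 100% = vehicle only wells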
* marks the source's active call; other numbers are inactive results; u = inconclusive; x = no result shown.

SMILES | S1P3 antag-1 | S1P4 antag | S1P4 agonist | INS promoter inh | Ins promoter up | Hsp70 activator | others
COc1ccc(CC(=O)N2CCN(C)CC2)cc1OC | x | -8 | 1 | 26 | 0.07 | 0
CCOP(=O)(OCC)C(O)c1cccc([N+](=O)[O-])c1 (stereo not drawn) | -7 | 2 | 0 | -18 | -1.7 | 0
COc1ccccc1-n1c(Cc2ccccc2)nc2ccccc2c1=O | 3 | -2 | 0 | x | -0.02 | 0
Cc1cc(C)n(-c2ccc(NN=C(C#N)C#N)cc2)n1 | 11 | 4 | 0 | x | -0.85 | x
Clc1ccccc1CN1CCN(c2ccccc2)CC1 | x | -8 | 1 | -45 | x | 0
CN1Cc2cccnc2N(C)Cc2cc(Cl)ccc21 | 13 | -7 | 0 | -13 | -0.18 | 0
O=C(CCCN1CCC2(CC1)C(=O)NCN2c1ccccc1)c1ccc(F)cc1 | 68* | -7 | 2 | -23 | x | 0 | S1P3 antag-2=59*
O=C(C1CC(=O)N(C2CCCCC2)C1)N1CCC2(CC1)OCCO2 (stereo not drawn) | -51 | -15 | -2 | -7 | 2.1 | 0
CC[C@@]1(O)C(=O)OCc2c1cc1n(c2=O)Cc2cc3ccccc3nc2-1 | 59* | 27 | 6 | x | x | x | S1P3 antag-2=70*
Cc1c(C(=O)N2CCC3(CC2)OCCO3)oc2ccccc12 | 15 | -13 | -2 | 12 | -0.39 | 0
O=c1c2ccccc2nc(C[n+]2ccccc2)n1-c1cccc(C(F)(F)F)c1 | 10 | -6 | 3 | x | 0.71 | 0
CCn1nc(-c2cccs2)nc2c(=O)n(C)c(=O)nc1-2 | 106* | x | x | x | u | x
CC(=O)OC(C)(C)/C=C/C(=O)[C@](C)(O)[C@H]1[C@H](O)C[C@@]2(C)[C@@H]3CC=C4[C@H](C[C@H](O)C(=O)C4(C)C)[C@]3(C)C(=O)C[C@]12C | 74* | 67* | -1 | -400 | -4.3 | 0 | S1P3 antag-2=90*
CC(=O)Nc1ccccc1OP1(=O)COc2ccccc2OC1 | 2 | -14 | -2 | 77* | -0.67 | 0
CCCCc1ccc2[nH]cc(CCN)c2c1 | -19 | -3 | -2 | 10 | 3.1* | 0
CC(=O)Nc1ccccc1C(=O)OCC(=O)c1ccccc1Cl | -2 | -28 | 1 | -43 | -0.03 | 0
CC1=C(C(=O)N2CCC3(CC2)OCCO3)C2(CCC(C)CC2)OC1=O (stereo not drawn) | -1 | -17 | 0 | 73* | 0.17 | 0
CN1CCN(C(=O)OC2c3nccnc3C(=O)N2c2ccc(Cl)cn2)CC1 (stereo not drawn) | 110* | -10 | 1 | 0 | x | 0
N#CC(C#N)=NNc1ccc(-n2ccc(C(F)(F)F)n2)cc1 | 44* | 27 | 0 | x | x | x | S1P3 antag-2=45*
CCn1nc(/C=C/c2ccccc2)nc2c(=O)n(C)c(=O)nc1-2 | 75* | 12 | 3 | 54 | -4.7 | 0 | S1P3 antag-2=109*
Cc1cccc(-n2c(O)c(C)c(=O)[nH]c2=S)c1 | -8 | -6 | 56* | -50 | -0.77 | 0 | S1P4 ag conf=-2;S1P1 ag=1
CCn1c(NN=O)nc2ccccc21 | 5 | -18 | 0 | 18 | x | 0
CC(C)(C)c1ccc(O)c(CN2CCN(c3ccccc3)CC2)c1 | 17 | 2 | 2 | 82* | -0.47 | 0
Nc1cc2nc3ccccc3nc2cc1N | 10 | 12 | 1 | x | 3.7* | x
CC(C)n1c(O)c(C2c3cc(Cl)ccc3Oc3[nH]c(=O)n(C(C)C)c(=O)c32)c(=O)[nH]c1=O (stereo not drawn) | 17 | 35* | 1 | x | -0.15 | x
SMILES | S1P3 antag-1 | S1P4 antag | S1P4 agonist | INS promoter inh | Ins promoter up | Hsp70 activator | others
c1ccc2c(N3CCNCC3)nsc2c1 | -1 | -8 | 4 | x | 3.1* | 0
CC(=O)NC(Cc1ccc(N(CCCl)CCCl)cc1)C(=O)NCC(=O)NCC(=O)O (stereo not drawn) | 6 | 2 | -1 | x | 0.5 | 0
COc1ccccc1-n1c(O)c(/C=N/NC(=S)Nc2ccccc2)c(=O)[nH]c1=S | -41 | -3 | -1 | x | 0.2 | x
CCOC(=O)c1sc(/N=C/c2c(O)n(-c3ccccc3)c(=O)[nH]c2=O)c(C#N)c1C | x | 12 | 13* | 22 | 1.3 | 0 | S1P4 ag conf=-2;S1P1 ag=-2
O=c1[nH]c(=O)n(Cc2ccccc2Cl)c(O)c1/C=C1/C=CC=N1 | -19 | 15 | 2 | x | -0.01 | 1
NC(=S)c1cn(C2OC(CO)C(O)C2O)c2ncnc(N)c12 (stereo not drawn) | 86* | 100* | 0 | x | -1.4 | x | S1P3 antag-2=105*;S1P4 antag cf=112*;S1P1 antagonist=94*
CC1CN(CCc2ccccc2)CC(C)O1 (stereo not drawn) | x | 4 | 0 | 70* | 1.5 | 0
CCOc1ccc(-n2c(-c3cccs3)nc3ccccc3c2=O)cc1 | 8 | -17 | -1 | x | -0.26 | 0
CCC(=O)c1ccc(OC)c(OC)c1 | -6 | -1 | 0 | x | -0.19 | 0
CCOP(=O)(OCC)Oc1cc(C)c(N(C)C)c(C)c1 | 1 | 8 | 0 | x | -0.48 | x
COc1cc2c(cc1OC)[C@@H]1C(=O)c3ccc4c(c3O[C@@H]1CO2)C[C@H](C(C)C)O4 | 38* | 5 | -2 | x | u | x | S1P3 antag-2=36*
CCCn1nc2ccccc2c1P(=O)(N1CCOCC1)N1CCOCC1 | 106* | -15 | 0 | x | -0.02 | 0
O=C1CC(C(=O)N2CCC3(CC2)OCCO3)CN1CCc1ccccc1 (stereo not drawn) | -27 | -6 | -1 | 80* | 0.09 | 0
O=C1NC(=S)N(Cc2ccco2)C(=O)/C1=C\c1cccs1 | -12 | 0 | 0 | 0 | 0.22 | 0
COc1ccc(CC(=O)N2CCN(C)CC2)cc1 | x | 7 | -2 | -6 | 3.5* | 0
c1ccc(-c2nnc(C3CC(c4cccnc4)=NO3)o2)cc1 (stereo not drawn) | x | x | x | x | 0.49 | x
CN1CCN(c2ccc(C(F)(F)F)cc2N)CC1 | -3 | -9 | 2 | -29 | 0.06 | 0
CSc1nc(N2CCN(C)CC2)c2ccccc2n1 | -15 | 2 | 2 | x | -0.23 | 0
CC(C)[C@H]1C(=O)O[C@H](C(C)C)C(=O)N(C)[C@@H](C(C)C)C(=O)O[C@H](C(C)C)C(=O)N(C)[C@@H](C(C)C)C(=O)O[C@H](C(C)C)C(=O)N1C | 70* | 10 | 0 | x | -4.3 | 0 | S1P3 antag-2=75*
